Experimental data published in PubChem BioAssay (NCATS).
“And” between values parts separate entries of the source, which are not always exact repeats. Equal values may be shown once. Records with an inconclusive call do not appear. The source made the active and inactive calls. Calls come from the whole dose curve; as a rule, active = well fitted curve in the direction sought with a large enough effect; inconclusive = small, poorly fitted or top-dose-only effect, or another doubt; inactive = no such curve, though single readings can be large; an effect the other way counts as inactive or inconclusive.

Tests used:
[1] = biological target: Cellular tumor antigen p53 (Homo sapiens) (UniProt P04637); assay: Primary qHTS for small molecule compounds that upregulate eGFP-tagged delta133p53alpha (in N-terminal) cells. (AID 2060322); settings: NCI-H358 eGFP-delta133p53alpha fluorescence, 24 h; activation: hits give high values;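 note: cells pre-induced with doxycycline then dosed without doxycycline; series mostly up to about 56 µM; 0% = DMSO vehicle and 100% = reference activator; nearly all actives have a fitted effect of over 75% in size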
Procedure, shortened: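 NCI-H358 cells pre-induced 24 h with 10 ng/ml doxycycline for eGFP-delta133p53alpha, plated dox-free and exposed 24 h at 37C to titrated compounds. Fixed, Hoechst-stained; gated GFP peak intensity by laser scanning cytometry, normalized to DMSO (0%) and 57.5 uM 5-azacytidine (100%).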

[2] = biological target: Aldehyde dehydrogenase, mitochondrial (Homo sapiens) (UniProt P05091); assay: qHTS for Inhibitors of the Aldehyde Dehydrogenase Family (ALDH2) Primary screen (AID 2061308);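 note: plate controls were vehicle for no effect and reference inhibitor for full effect; nearly all actives have a fitted effect of over 55% in size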
[3] = biological target: Retinaldehyde dehydrogenase 3 (Homo sapiens) (UniProt P47895); assay: qHTS for Inhibitors of the Aldehyde Dehydrogenase Family (ALDH1A3) Validation screen (AID 2061312); note: % is set by controls: 0 for no effect and ±100 for the full control effect; nearly all actives have a fitted effect of over 45% in size
[4] = biological target: Retinaldehyde dehydrogenase 3 (Homo sapiens) (UniProt P47895); assay: qHTS for Inhibitors of the Aldehyde Dehydrogenase Family (ALDH1A3) Primary screen (AID 2061315);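 note: plate controls were DMSO vehicle for no effect and reference inhibitor for full effect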

Cellular tumor antigen p53 (Homo sapiens), sequence (P04637 whole entry, looked up): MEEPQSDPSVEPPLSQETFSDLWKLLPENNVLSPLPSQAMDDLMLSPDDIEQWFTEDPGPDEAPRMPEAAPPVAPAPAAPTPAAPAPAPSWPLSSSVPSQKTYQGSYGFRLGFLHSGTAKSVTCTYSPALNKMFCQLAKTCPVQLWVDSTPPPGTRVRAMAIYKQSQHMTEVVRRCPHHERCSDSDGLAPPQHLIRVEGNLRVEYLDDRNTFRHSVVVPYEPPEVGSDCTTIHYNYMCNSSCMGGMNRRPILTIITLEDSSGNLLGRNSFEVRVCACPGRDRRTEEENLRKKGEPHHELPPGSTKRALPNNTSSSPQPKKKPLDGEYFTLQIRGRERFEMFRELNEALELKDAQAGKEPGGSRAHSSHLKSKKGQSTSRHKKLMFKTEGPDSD

CN1C(=O)[C@@H](Cc2c[nH]c3ccccc23)N=C(c2ccccc2F)c2ccccc21
inactive: activation [1] 15.8% | Potency [2] | Potency [3] | Potency [4]

CC(C)N(CCNC(=O)CN1CCCC1=O)C(C)C
inactive: activation [1] -9.94% and -3.34% | Potency [2] | Potency [3] | Potency [4]

Cn1ncnc1COc1nn2c(-c3c(F)cccc3F)nnc2cc1C1CCC1
inactive: activation [1] -7.16% | Potency [2] | Potency [3] | Potency [4]

Cc1cn(C[C@H](N)C(=O)O)c(=O)n(Cc2cc(-c3ccccc3)sc2C(=O)O)c1=O
inactive: activation [1] 8.11% | Potency [2] | Potency [3] | Potency [4]

CC(=O)N(C)c1cccc(-c2ccnc3c(C(=O)c4cccs4)cnn23)c1
inactive: activation [1] -3.13% and 5.73% | Potency [2] | Potency [3] | Potency [4]

CCc1c(C(=O)C(N)=O)c2c(OCC(=O)OC)cccc2n1Cc1ccccc1
inactive: activation [1] -15.3% | Potency [2] | Potency [3] | Potency [4]

Cc1cccc(NC(=O)N[C@@H]2N=C(c3ccccc3)c3ccccc3N(C)C2=O)c1
inactive: activation [1] -11% | Potency [2] | Potency [3] | Potency [4]

COc1cc(C(=O)O[C@H]2[C@@H]3C=CO[C@@H](O[C@@H]4O[C@H](CO)[C@@H](O)[C@H](O)[C@H]4O)[C@@H]3[C@@]3(CO)O[C@@H]23)ccc1O
inactive: activation [1] -3.82% | Potency [2] | Potency [4]

NCCCCCNC1(c2ccccc2)CCCCC1
inactive: activation [1] -6.68% | Potency [2] | Potency [3] | Potency [4]
